Results reported in PubChem BioAssay AID602179 (National Center for Advancing Translational Sciences (NCATS), 2012).
The campaign covered roughly 390,000 compounds. About 360 (0.092%) were called active. The call rests on the fitted dose curve; in most records, active means well fitted inhibition curve with a large enough effect; inconclusive means small, poorly fitted or top-dose-only effect; inactive means no such curve, though single readings can be large or run the other way. The sample as a whole holds a higher share of actives than the screen did.

Molecular target: Isocitrate dehydrogenase [NADP] cytoplasmic (Homo sapiens) (UniProt O75874)
Test: qHTS for Inhibitors of mutant isocitrate dehydrogenase 1 (IDH1): qHTS; further: nearly all actives have a fitted effect of over 65% in size
Details: IDH1-R132H enzyme, NADPH consumption, diaphorase/resazurin fluorescence; series mostly up to 76.6 µM; activity change, negative = inhibition: at the top concentration
Description: Unbiased genomic sequencing for 22 glioma genomes found recurrent mutation of isocitrate dehydrogenase 1 (IDH1) on chromosome 2q33-a gene encoding the cytosolic isoform of IIDH1associated with the tricarboxylic acid cycle (TCA) that catalyzes the oxidative decarboxylation of isocitrate, yielding alpha-ketoglutarate and CO2 via NADP+ to NADPH conversion. Subsequent studies confirmed the recurrent IDH mutations in up to 70% of secondary gliomas and in 10% of AML cases. […] This in effect defines IDH1 as an oncogene, and provides an extraordinary opportunity to discover chemical probes against mutant IDH1 that may translate into much needed new therapies for glioma and AML patients. […] NIH Chemical Genomics Center [NCGC] NIH Molecular Libraries Probe Centers Network [MLPCN] MLPCN Grant: DA032129 Assay Submitter (PI): Lenny Dang, Agios Pharmaceuticals
IDH1-R132H (0.5 ug/mL) was dispensed into black, solid-bottom 1536-well plates at 3 uL/well in 20 mM Tris-HCl (pH 7.5), 150 mM NaCl, 10 mM MgCl2, 4 mM beta-ME, and 0.05% protease-free BSA. Then, 23 nL of compounds or DMSO were delivered to each well using a pin tool. A pre-read was run on the Viewlux to identify fluorescent compounds (540 nm excitation filter, 598 nm emission filter, bodipy mirror and 2 second exposure). After 30 minutes of incubation with compound, 3 uL of substrate mix were dispensed (0.016 mM NADPH, 2 mM alpha-KG, 20 mM Tris-HCl (pH 7.5), 150 mM NaCl, 10 mM MgCl2, and 0.05% protease-free BSA). Plates were spun for 1 min at 1000xg and incubated at room temperature for 80 min. Then 1.5 uL of each detection reagent component for the coupling system were added (0.12 mg/mL diaphorase and 0.072 mM resazurin, each in 20 mM Tris-HCl (pH 7.5), 150 mM NaCl, 10 mM MgCl2, and 0.05% protease-free BSA ) The protein, substrate and two detection components were maintained at 4 °C throughout the screen. Additionally, the substrate and resazurin reagents were protected from light. The plates were measured on an Envision plate reader for fluorescence signal using a 540 nm excitation filter and 590 nm emission filter with 10 flashes. 1x and 0x (no-enzyme) IDH1-R132H enzyme control were used to normalize %Activity of identified inhibitors; 0x enzyme values corresponded to 100% Activity (full inhibition), while 1x IDH1-R132H enzyme values were used to normalize 0%Activity (no inhibition). Concentration-response curves were fitted to the signals arising from the resulting fluorescence. The concentration-effect curves were then classified based on curve quality (r2), response magnitude and degree of measured activity, and compounds were subsequently categorized based on their curve class. […] Keywords: isocitrate dehydrogenase, IDH1, IDH1-R132H, MLSMR, MLPCN, NIH Roadmap, qHTS, NCGC
On the % scale 0 is the no-effect control and ±100 the full control effect; potency means the concentration at half of the fitted maximal effect.

Isocitrate dehydrogenase [NADP] cytoplasmic (Homo sapiens), sequence (O75874 whole entry R132H, change not shown): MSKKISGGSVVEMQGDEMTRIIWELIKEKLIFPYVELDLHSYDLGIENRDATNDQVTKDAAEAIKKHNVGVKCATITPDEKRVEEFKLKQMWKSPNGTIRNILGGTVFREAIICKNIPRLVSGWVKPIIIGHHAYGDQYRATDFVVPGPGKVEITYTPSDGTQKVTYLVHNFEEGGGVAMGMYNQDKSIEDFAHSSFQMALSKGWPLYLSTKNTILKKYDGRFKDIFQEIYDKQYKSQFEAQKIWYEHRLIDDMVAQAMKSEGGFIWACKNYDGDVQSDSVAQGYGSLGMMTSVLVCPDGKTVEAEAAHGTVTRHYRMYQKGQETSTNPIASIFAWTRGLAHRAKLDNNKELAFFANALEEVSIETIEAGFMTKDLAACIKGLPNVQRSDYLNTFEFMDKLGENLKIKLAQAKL

Compound | Potency | activity change, negative = inhibition
CCOCCc1c(O)[nH]c(=S)[nH]c1=O | – | 0% (inactive)
O=C(Nc1ccc(Cl)cc1C(=O)c1ccccc1)c1cc(Cl)cc(Cl)c1 | – | -0.857% (inactive)
CC(C)(C)c1ccc(S(=O)(=O)Nc2ccc(O)c(Sc3nc4ccccc4s3)c2)cc1 | 39.8 µM (active) | –
Cn1c(O)c(C=NCCN2CCNCC2)c(=O)n(C)c1=O | – | 3.83% (inactive)
CC(C)Oc1ccc(NC(=O)c2cc3ccccc3o2)cc1 | – | 44.4% (inactive)
